Source: PubChem BioAssay (Tox21)
Inconclusive results are not listed. Activity calls are given as the source filed them. Unless noted, the call rests on the fitted dose curve.

Columns and labels:
[1] = Nuclear factor erythroid 2-related factor 2/antioxidant responsive element (Nrf2/ARE) small molecule agonists: qHTS cell viability counter screen in human keratinocytes (AID 1919968; active means well fitted curve in the direction sought with a large enough effect in the repeat runs; an effect the other way counts as inactive or inconclusive; further: nearly all actives have a fitted effect of over 55% in size)
How it was run: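 Seed 1,500 KeratinoSens cells per well, then incubate 5 h at 37 C/5% CO2. Add compounds in DMSO and incubate 23 h. Add CellTiter-Fluor, wait 1 h and read fluorescence.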

[2] = Nuclear factor erythroid 2-related factor 2/antioxidant responsive element (Nrf2/ARE) small molecule agonists: luciferase reporter gene qHTS assay in human keratinocytes (AID 1919969); further: nearly all actives have a fitted effect of over 35% in size; further: potency means the concentration at half of the fitted maximal effect
[3] = biological target: Gonadotropin-releasing hormone receptor (Homo sapiens) (UniProt P30968); experiment: Human gonadotropin-releasing hormone receptor (GnRHR) small molecule agonists, calcium flux assay in GnRHR-HEK293 cells (AID 1920063); further: nearly all actives have a fitted effect of over 35% in size
How it was run: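 Cells: HEK293 stably expressing human GnRHR. Steps: overnight (18 h) culture, 1 h calcium dye loading at 37 C, compound addition, kinetic fluorescence read at 480/540 nm. Each compound tested at 15 concentrations in triplicate.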

[4] = biological target: KiSS-1 receptor (Homo sapiens) (UniProt Q969F8); experiment: Human kisspeptin (KISS1R) small molecule agonists, calcium flux assay in KISS1R-HEK293 cells (AID 1920064; active means well fitted curve in the direction sought with a large enough effect in the repeat runs; an effect the other way counts as inactive or inconclusive)
How it was run: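 Cells plated and incubated 18 h; dye added, 1 h at 37 C; compounds in DMSO pinned in; signal read at 480/540 nm every second for 3 min. Each compound tested at 15 concentrations in triplicate.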

[5] = G protein-coupled receptor (GPCR) small molecule agonists, calcium flux assay: HEK293 wild type cell line counter screen (AID 1920065)
How it was run: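 Counter-screen of the Tox21 10K library for non-specific calcium release: dye-loaded cells received compounds in DMSO and were monitored by kinetic fluorescence (480/540 nm, 3 min). Fifteen concentrations, run in triplicate.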

[6] = p53 small molecule agonists, cell-based qHTS assay with human liver microsomes (AID 1963577);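 further: p53 response element beta-lactamase reporter cells with liver microsomes plus NADPH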
How it was run: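 In this qHTS, p53 response-element beta-lactamase cells receive test compound together with a microsome/NADPH activating system (0.5 mg/mL final each) and are incubated 16 h at 37 C before LiveBLAzer fluorescence detection.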

[7] = p53 small molecule agonists, cell-based qHTS assay with rat liver microsomes (AID 1963578)
How it was run: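 Agonist mode in p53RE-bla reporter cells, with compounds co-incubated 16 h at 37 C alongside 0.5 mg/mL rat liver microsomes and 0.5 mg/mL NADPH (final), followed by a 2 h LiveBLAzer detection step.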

[8] = p53 small molecule agonists, cell-based qHTS assay with human liver microsomes: qHTS cell viability counter screen (AID 1963579); further: nearly all actives have a fitted effect of over 45% in size
How it was run: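 Metabolically activated exposure: compounds, human liver microsomes and NADPH (0.5 mg/mL final apiece) were added to p53RE-bla cells seeded 5 h earlier, left 16 h at 37 C, and then assessed for viability by CellTiter-Glo luminescence.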

[9] = p53 small molecule agonists, cell-based qHTS assay with rat liver microsomes: qHTS cell viability counter screen (AID 1963580); further: nearly all actives have a fitted effect of over 45% in size
How it was run: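 Viability is assessed in parallel with the p53 reporter read: HCT-116 p53RE-bla cells receive compounds plus rat microsomes and NADPH (0.5 mg/mL final apiece), incubate 16 h at 37 C, and then CellTiter-Glo luminescence is recorded.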

[10] = p53 small molecule agonists, cell-based qHTS assay: qHTS cell viability counter screen (AID 1963581); further: nearly all actives have a fitted effect of over 45% in size
How it was run: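 Cells: HCT-116 with p53 response element-driven beta-lactamase. Treatment: 16 h, 37 C, compounds in DMSO. Read: CellTiter-Glo luminescence after 30 min RT.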

[11] = p53 small molecule agonists, cell-based qHTS assay (AID 1963582; active means well fitted activation curve with a large enough effect in the signal ratio in the repeat runs, not every such curve was filed as active; the % refers to the signal ratio)
How it was run: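 Quantitative HTS in p53RE-bla cells: after a 5 h settling period, compounds delivered in DMSO were left on cells for 16 h at 37 C, and reporter induction was measured as fluorescence following 2 h substrate loading.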

[12] = biological target: 5-hydroxytryptamine receptor 2A (Homo sapiens) (UniProt P28223); experiment: 5-hydroxytryptamine receptor 2A (HTR2A) small molecule antagonists, cell-based qHTS assay (AID 1963586); further: nearly all actives have a fitted effect of over 45% in size
How it was run: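 Antagonist-mode intracellular calcium assay: DOI (4 nM) added after 5 min compound pre-incubation at room temperature to dye-loaded HTR2A-CHO cells. Fluorescence followed for 3 min, sampled every second.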

[13] = biological target: Muscarinic acetylcholine receptor M1 (Homo sapiens) (UniProt P11229); experiment: Cholinergic receptor muscarinic 1 (CHRM1) small molecule antagonists, cell-based qHTS assay (AID 1963588); further: nearly all actives have a fitted effect of over 40% in size
How it was run: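 CHRM1-CHO calcium-flux assay, antagonist mode. Cells were seeded 18 h, dye-loaded 1 h at 37 C and given compound for 5 min at RT, then acetylcholine was added at 50nM. FDSS fluorescence was read 3 min; 15 concentrations, three runs.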

[14] = biological target: Muscarinic acetylcholine receptor M1 (Homo sapiens) (UniProt P11229); experiment: Cholinergic receptor muscarinic 1 (CHRM1) small molecule agonists, cell-based qHTS assay (AID 1963589); further: nearly all actives have a fitted effect of over 35% in size
How it was run: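 Agonist-mode qHTS in CHO cells stably carrying human muscarinic M1. Intracellular calcium is tracked by fluorescence every second after compound transfer; each compound runs at 15 concentrations in three independent runs.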

[15] = cAMP Responsive Elements (CRE) small molecule agonists, cell-based qHTS assay (AID 1963590)
How it was run: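 Agonist mode qHTS in CRE-bla HEK 293T cells: compounds dosed from DMSO for 3 h at 37 C/5% CO2, followed by LiveBLAzer B/G FRET substrate for 2 h at room temperature.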

[16] = cAMP Responsive Elements (CRE) small molecule antagonists, cell-based qHTS assay (AID 1963591; active means well fitted inhibition curve with a large enough effect in the signal ratio in the repeat runs, not every such curve was filed as active; the % refers to the signal ratio)
How it was run: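 Antagonist mode: test compounds are co-incubated with the adenylyl cyclase activator NKH477 (0.25 uM final) on CRE-bla HEK293T cells for 3 h at 37 °C, followed by LiveBLAzer substrate loading.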

[17] = biological target: Beta-2 adrenergic receptor (Homo sapiens) (UniProt P07550); experiment: Adrenergic beta2 receptor (ADRB2) small molecule antagonists, cell-based qHTS assay (AID 1963592); further: series mostly up to about 92 µM; nearly all actives have a fitted effect of over 50% in size
How it was run: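 Cells (CHO, stable ADRB2 overexpression) incubated 18-20hr at 37C; compounds added from DMSO; agonist mix (1nM isoproterenol, 100uM IBMX, 25uM Ro-20-1724) added; 0.5hr RT; d2-cAMP and anti-cAMP-cryptate added; 1hr RT; 665/615 nm read.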

[18] = biological target: D(2) dopamine receptor (Homo sapiens) (UniProt P14416); experiment: Dopamine D2 receptor (DRD2) small molecule agonists, cell-based qHTS assay (AID 1963594); further: nearly all actives have a fitted effect of over 35% in size
How it was run: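 HEK293 cells stably expressing human DRD2, pre-treated with PDE inhibitor Ro20-1724 (0.1 mM final) and compound 10 min at room temperature, then stimulated with NKH477 (200nM […]) for 30 min. cAMP read by HTRF (665/620 nm).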

[19] = biological target: D(2) dopamine receptor (Homo sapiens) (UniProt P14416); experiment: Dopamine D2 receptor (DRD2) small molecule antagonists, cell-based qHTS assay (AID 1963595; active means well fitted inhibition curve with a large enough effect in the signal ratio in the repeat runs, with a control signal flat; the % refers to the signal ratio)
How it was run: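 DRD2-HEK293; 0.1 mM Ro20-1724; cpd 10 min RT; NKH477 200 nM + quinpirole 12 nM, 30 min RT; HTRF cAMP (cAMP-d2/anti-cAMP cryptate), 665/620 nm ratio after 1 h.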

Measured: Potency

Sequence of KiSS-1 receptor (Homo sapiens) (Q969F8 whole entry, looked up): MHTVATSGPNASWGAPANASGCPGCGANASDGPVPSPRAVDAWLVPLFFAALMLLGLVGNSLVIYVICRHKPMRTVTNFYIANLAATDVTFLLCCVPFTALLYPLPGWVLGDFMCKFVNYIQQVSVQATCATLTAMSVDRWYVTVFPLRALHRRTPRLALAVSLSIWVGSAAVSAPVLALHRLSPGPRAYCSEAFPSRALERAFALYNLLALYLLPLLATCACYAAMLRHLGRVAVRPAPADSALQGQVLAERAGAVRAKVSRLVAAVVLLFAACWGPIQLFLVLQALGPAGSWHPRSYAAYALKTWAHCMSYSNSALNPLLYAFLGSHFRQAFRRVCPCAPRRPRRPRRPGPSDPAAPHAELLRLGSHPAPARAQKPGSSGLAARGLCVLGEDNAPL
Sequence of Muscarinic acetylcholine receptor M1 (Homo sapiens) (P11229 whole entry, looked up): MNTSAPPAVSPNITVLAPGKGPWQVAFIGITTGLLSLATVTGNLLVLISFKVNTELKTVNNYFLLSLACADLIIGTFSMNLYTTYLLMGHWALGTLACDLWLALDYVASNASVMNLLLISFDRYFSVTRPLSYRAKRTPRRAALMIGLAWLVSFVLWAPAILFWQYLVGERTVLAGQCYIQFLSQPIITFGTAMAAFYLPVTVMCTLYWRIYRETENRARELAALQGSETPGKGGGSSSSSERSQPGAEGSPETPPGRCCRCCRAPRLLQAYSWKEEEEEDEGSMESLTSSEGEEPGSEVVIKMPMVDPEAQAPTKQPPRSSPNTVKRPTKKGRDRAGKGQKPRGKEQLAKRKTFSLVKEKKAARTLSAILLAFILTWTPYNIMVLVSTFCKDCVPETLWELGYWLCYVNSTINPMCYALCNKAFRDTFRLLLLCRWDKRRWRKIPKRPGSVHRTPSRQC
Sequence of D(2) dopamine receptor (Homo sapiens) (P14416 whole entry, looked up): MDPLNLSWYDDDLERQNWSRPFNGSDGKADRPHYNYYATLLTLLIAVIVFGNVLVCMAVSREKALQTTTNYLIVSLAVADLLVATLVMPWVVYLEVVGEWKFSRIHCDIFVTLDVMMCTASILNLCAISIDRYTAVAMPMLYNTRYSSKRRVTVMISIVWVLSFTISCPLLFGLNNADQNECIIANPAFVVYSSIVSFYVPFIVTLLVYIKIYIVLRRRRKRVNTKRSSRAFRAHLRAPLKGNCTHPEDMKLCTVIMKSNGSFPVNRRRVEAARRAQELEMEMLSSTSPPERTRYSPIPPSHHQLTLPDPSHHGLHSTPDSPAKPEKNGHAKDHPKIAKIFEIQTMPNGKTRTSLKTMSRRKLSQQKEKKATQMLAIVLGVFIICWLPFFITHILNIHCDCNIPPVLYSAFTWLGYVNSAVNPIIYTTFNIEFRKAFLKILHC
Sequence of Beta-2 adrenergic receptor (Homo sapiens) (P07550 whole entry, looked up): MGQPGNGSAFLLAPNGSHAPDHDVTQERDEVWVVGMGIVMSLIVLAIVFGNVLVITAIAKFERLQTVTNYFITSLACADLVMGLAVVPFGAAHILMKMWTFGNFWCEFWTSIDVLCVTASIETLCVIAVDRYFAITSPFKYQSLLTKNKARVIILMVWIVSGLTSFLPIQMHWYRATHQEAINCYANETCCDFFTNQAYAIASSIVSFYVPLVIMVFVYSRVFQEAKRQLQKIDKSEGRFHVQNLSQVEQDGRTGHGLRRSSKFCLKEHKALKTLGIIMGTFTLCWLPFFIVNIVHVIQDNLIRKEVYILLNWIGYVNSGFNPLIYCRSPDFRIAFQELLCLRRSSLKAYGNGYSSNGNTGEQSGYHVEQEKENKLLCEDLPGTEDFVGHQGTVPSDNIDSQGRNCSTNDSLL
Sequence of Gonadotropin-releasing hormone receptor (Homo sapiens) (P30968 whole entry, looked up): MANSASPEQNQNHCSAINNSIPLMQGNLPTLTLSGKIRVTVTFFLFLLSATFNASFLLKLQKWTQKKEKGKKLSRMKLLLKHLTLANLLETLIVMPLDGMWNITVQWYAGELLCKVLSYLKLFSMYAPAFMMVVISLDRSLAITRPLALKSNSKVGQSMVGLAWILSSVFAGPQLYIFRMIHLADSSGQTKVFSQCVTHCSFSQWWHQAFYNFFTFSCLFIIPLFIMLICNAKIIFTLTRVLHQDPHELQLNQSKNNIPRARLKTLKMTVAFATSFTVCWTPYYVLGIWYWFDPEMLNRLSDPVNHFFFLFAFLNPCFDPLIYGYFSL
Sequence of 5-hydroxytryptamine receptor 2A (Homo sapiens) (P28223 whole entry, looked up): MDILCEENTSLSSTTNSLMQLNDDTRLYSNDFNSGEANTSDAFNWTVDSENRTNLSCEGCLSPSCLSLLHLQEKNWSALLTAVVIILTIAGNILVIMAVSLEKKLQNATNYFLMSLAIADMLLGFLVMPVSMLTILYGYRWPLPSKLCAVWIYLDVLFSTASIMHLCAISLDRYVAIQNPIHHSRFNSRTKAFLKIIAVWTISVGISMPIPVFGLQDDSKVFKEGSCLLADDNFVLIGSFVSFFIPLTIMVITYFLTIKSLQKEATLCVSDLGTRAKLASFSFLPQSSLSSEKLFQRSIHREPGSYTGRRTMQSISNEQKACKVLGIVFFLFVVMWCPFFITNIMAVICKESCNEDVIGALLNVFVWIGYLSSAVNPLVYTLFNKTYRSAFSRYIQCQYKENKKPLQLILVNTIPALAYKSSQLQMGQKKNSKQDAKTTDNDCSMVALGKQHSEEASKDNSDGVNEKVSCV

COC(C)OC
inactive: all assays above

CC(C)(C)C(=O)CC(=O)C(C)(C)C
not listed: [14]
inactive: all other assays above

COc1ccc2[nH]c(S(=O)Cc3ncc(C)c(OC)c3C)nc2n1 (centres undefined)
active: [2] 21.1 µM
not listed: [13] | [15]
inactive: all other assays above
